Data: PubChem BioAssay AID1445 (SRMLSC, 2008)
Screen size: about 220,000 compounds; about 910 (0.41%) were called active. The entries come from a sample that favours actives as a whole. Potency and affinity values are given separately. Values without a mark were called inactive.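 How the source made its calls: active means primary inhibition above the hit cutoff, then over 50% inhibition at one or more dose response concentrations (cut at about 23% in these data, passing the limit was not always enough); inconclusive means conflicting primary data, or primary hits not chosen for dose response; inactive means low primary inhibition, or under 50% at every dose.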

The molecules below were run against Aminopeptidase N (Plasmodium falciparum (isolate 3D7)) (UniProt O96935) (assay: malaria alanyl aminopeptidase activity blockers – biochemical, fluorogenic H-Leu-NHMec substrate, 1536-well (AID 1445;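 further: plate controls were DMSO full reaction for no effect and no enzyme background for full effect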)). Conditions: recombinant M1AAP, H-Leu-NHMec fluorogenic kinetic assay; at 30 µM, hits give high values unless noted.
Chain of Aminopeptidase N (Plasmodium falciparum (isolate 3D7)) (O96935 whole entry, looked up): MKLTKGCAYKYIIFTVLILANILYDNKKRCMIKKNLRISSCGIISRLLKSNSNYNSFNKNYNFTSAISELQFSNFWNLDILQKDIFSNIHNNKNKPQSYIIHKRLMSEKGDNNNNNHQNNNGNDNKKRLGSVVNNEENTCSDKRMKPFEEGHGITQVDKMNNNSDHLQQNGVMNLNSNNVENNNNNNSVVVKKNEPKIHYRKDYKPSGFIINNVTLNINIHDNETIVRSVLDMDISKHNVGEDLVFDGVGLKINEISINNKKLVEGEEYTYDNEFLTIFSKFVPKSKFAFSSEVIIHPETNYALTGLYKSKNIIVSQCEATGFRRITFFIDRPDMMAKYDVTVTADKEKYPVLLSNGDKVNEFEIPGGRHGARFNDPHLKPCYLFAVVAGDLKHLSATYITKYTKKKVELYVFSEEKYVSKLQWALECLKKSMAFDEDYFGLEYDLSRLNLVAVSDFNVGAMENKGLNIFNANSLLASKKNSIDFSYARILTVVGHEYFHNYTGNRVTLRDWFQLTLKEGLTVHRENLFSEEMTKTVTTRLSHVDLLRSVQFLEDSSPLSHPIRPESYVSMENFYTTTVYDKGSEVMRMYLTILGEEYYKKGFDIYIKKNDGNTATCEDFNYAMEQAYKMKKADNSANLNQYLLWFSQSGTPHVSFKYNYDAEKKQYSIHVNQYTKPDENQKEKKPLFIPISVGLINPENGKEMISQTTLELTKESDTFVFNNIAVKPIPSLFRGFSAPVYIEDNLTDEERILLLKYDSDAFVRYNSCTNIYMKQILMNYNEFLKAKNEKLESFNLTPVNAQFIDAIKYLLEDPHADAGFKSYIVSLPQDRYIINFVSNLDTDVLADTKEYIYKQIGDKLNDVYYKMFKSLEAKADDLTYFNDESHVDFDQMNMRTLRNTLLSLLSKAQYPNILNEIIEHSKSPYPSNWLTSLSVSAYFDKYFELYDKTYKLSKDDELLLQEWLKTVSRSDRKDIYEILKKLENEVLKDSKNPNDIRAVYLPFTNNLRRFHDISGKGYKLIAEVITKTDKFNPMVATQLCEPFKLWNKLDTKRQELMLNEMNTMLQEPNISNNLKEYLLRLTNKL
`N#CC(C#N)=C1C=CC=CN1/C(=C\c1ccco1)C(=O)c1ccc(Cl)cc1` was tested, and the inhibition was 17.2%.
In the case of `CCc1ccc2nc(N3C(=O)C(O)=C(C(=O)c4ccco4)C3c3cccs3)sc2c1` (stereo not drawn), the inhibition is reported as 14.9%.
`CCC(C)[C@H](NC(=O)NC1CC1)C(=O)O` (stereo partly drawn) gave an inhibition of 5.68%.
`CCOc1cc(N2CCOCC2)c(OCC)cc1NC(=O)C(NC(=O)c1ccco1)C(C)C` (stereo not drawn) showed an inhibition of 8.28%.
For `O=C(NN1C(=O)/C(=C\c2ccc(O)c([N+](=O)[O-])c2)SC1=S)c1ccccc1Cl`, the inhibition was 19.8%.
With `COc1ccc(C(=O)CSc2cc(C)nc(SCC(=O)c3ccc(C)cc3)n2)cc1` the inhibition was 12.2%.
In the case of `O=C(NCc1cccs1)C1CCN(S(=O)(=O)N2CCCC2)CC1`, the inhibition is reported as 4.08%.
In the case of `NC(=O)CSc1nnc(-c2cccnc2)n1Cc1ccccc1`, the inhibition is reported as -0.97%.
`CSc1nc(N(CCO)CCO)c2sc3nc(-c4ccco4)c4c(c3c2n1)CCC4` was tested, and the inhibition was 27.5% (active).
In the case of `O=C(NN1C(=O)/C(=C/c2cccs2)SC1=S)c1ccncc1`, the inhibition is reported as 20.6%.
With `O=C(CN(c1ccccn1)S(=O)(=O)c1ccccc1)Nc1ccccc1` the inhibition was -0.68%.
`COc1cccc(/C=C2\SC(N)=NC2=O)c1OS(=O)(=O)c1ccccc1` showed an inhibition of 12.7%.
`CCOC(=O)c1cc(-c2cccc([N+](=O)[O-])c2)n[nH]1` gave an inhibition of 0.83%.
Work on `COc1ccc(S(=O)(=O)NCc2cc(-c3ccccc3Cl)no2)cc1` yielded an inhibition of 1.55%.
Molecule `O=C(Nc1nc(-c2cc3ccccc3oc2=O)cs1)c1ccco1` has an inhibition of 13.4%.
For `CCCNC(=O)C1CCN(S(=O)(=O)c2ccc(Br)cc2)CC1`, the inhibition was 0.41%.
Molecule `CCCCCCn1c(N2CCC(C(N)=O)CC2)nc2c1c(=O)[nH]c(=O)n2C` has an inhibition of -0.78%.
Molecule `C(=N\Nc1nc2ccccc2[nH]1)/c1ccncc1` has an inhibition of 5.02%.
`Cc1cc2c(=O)oc(-c3ccccc3Br)nc2s1` gave an inhibition of -4.08%.
For `CCOC(=O)N1CCC(NC(=O)c2ccc3c(c2)sc2nc(-c4ccc(OC)cc4)cn23)CC1`, the inhibition was 6.96%.
`Cc1nn2c(=O)c(NC(=O)c3ccc(F)cc3)cnc2s1` gave an inhibition of 6.66%.
Molecule `Cc1ccc(C)c(-n2c(Cc3cccs3)n[nH]c2=S)c1` has an inhibition of -6.44%.
In the case of `Cc1nn(-c2ccccc2)c(Cl)c1C(=O)N(C)c1nc(-c2ccc(F)cc2)cs1`, the inhibition is reported as -3.58%.
For `COc1ccc2cc3cc(C(=O)NCCCN4CCOCC4)oc3nc2c1`, the inhibition was 18.2%.
`COC(=O)c1ccc(CSc2nc(C(F)(F)F)c3c(c2C#N)CCC3)o1` was tested, and the inhibition was 3.42%.
With `Cc1sc2nc3c(C(=O)N4CCCC4)cc(C(=O)c4ccccc4O)cn3c(=O)c2c1C` the inhibition was 17.2%.
`O=C(NC1CCCCC1)C(c1ccncc1)N(C(=O)Cn1nnc(-c2cccs2)n1)C1CCCC1` (stereo not drawn) showed an inhibition of 0.4%.
`CC1=CSC2=NC(=O)/C(=C\c3cccn3-c3ccccc3)C(=N)N12` gave an inhibition of 5.41%.
Work on `O=C(Nc1ccccn1)c1cccs1` yielded an inhibition of 3.97%.
With `COc1cccc(-c2nnc(SCc3cccnc3)o2)c1` the inhibition was 1.1%.
For `Cc1[nH]c2ccccc2c1CCNC(=O)CCC(=O)c1ccccc1`, the inhibition was 0.77%.
`CCCC(=O)N(Cc1cc2cccc(C)c2[nH]c1=O)c1ccccc1OC` was tested, and the inhibition was 0.65%.
`COc1ccc(CCNC(=O)c2cc(-c3ccc(C)c(C)c3O)n[nH]2)cc1OC` showed an inhibition of 0.7%.
`O=C(COc1cccnc1[N+](=O)[O-])Nc1ccccc1Sc1ccccc1` gave an inhibition of -2.34%.
Work on `NC(=O)c1ccccc1N/C=C1\CCCCC1=O` yielded an inhibition of 10.2%.
For `Cc1ccccc1NC(=O)c1ccc(S(=O)(=O)N(C)C)cc1`, the inhibition was 0.67%.
In the case of `Cc1cc(SCC(=O)N/N=C/c2ccc(O)cc2O)c(C)cc1Br`, the inhibition is reported as 24% (active).
`COc1cc(C2c3c(-c4cc(C)cc(C)c4O)n[nH]c3C(=O)N2CCCO)cc(OC)c1OC` (stereo not drawn) was tested, and the inhibition was 28.3% (active).
Work on `CC(C)(C)NS(=O)(=O)c1ccc(CCC(=O)NCc2ccc3c(c2)OCO3)cc1` yielded an inhibition of 18.7%.
`COCc1cc(C)nc(OCC(=O)N/N=C\c2cc(C)n(-c3cccc(C(F)(F)F)c3)c2C)c1C#N` was tested, and the inhibition was 6.82%.
With `O=C(O)c1ccccc1-c1ccc(/C=C/c2cc(C(F)(F)F)[nH]c(=O)n2)o1` the inhibition was 15.6%.
With `Cc1csc(NC(=O)CSc2nc(C(C)C)nc3c2c(=O)n(C)c(=O)n3C)n1` the inhibition was -1.73%.
`CCC(C)(C)C1CCc2c(sc(NC(=O)c3cccs3)c2C(N)=O)C1` (stereo not drawn) was tested, and the inhibition was -0.66%.
In the case of `Cc1cc(C)c2c(-n3cccc3)c(C(=O)NNS(=O)(=O)c3ccc(F)cc3)sc2n1`, the inhibition is reported as -2.28%.
With `CCCC(=O)Nc1c(-c2cccs2)c(=O)c2ccccc2n1CC` the inhibition was 3.31%.
`O=C(NN1C(=O)c2ccccc2NC1c1ccccn1)c1ccc([N+](=O)[O-])cc1` (stereo not drawn) gave an inhibition of 2.53%.
For `Cc1cc(/C=C2/C(=N)N3C(=NC2=O)SN=C3S(C)(=O)=O)c(C)n1-c1ccc(F)cc1`, the inhibition was 14.2%.
For `O=C(N/N=C/c1cc(Br)ccc1O)Nc1ccccc1`, the inhibition was 2.93%.
With `CC(/C=C1\SC(=S)N(NC(=O)c2ccc(O)cc2)C1=O)=C\c1ccccc1` the inhibition was 4.4%.
`Cc1oc(-c2cccs2)nc1CN1CC[C@@](O)(c2ccccc2)[C@H]2CCCC[C@@H]21` gave an inhibition of 4.34%.
With `Cc1ccc(SCCC(=O)Nc2ccccc2C(=O)N2CCOCC2)cc1` the inhibition was -3.27%.
Work on `O=C(NCc1ccccn1)C1CCN(S(=O)(=O)c2cc(Cl)ccc2Cl)CC1` yielded an inhibition of 3.1%.
For `CCn1c(SCC(=O)NCCc2ccccc2)nnc1-c1cccs1`, the inhibition was 8.15%.
`Cc1ccc(Nc2nnc(SCC(=O)NC(Cc3c[nH]c4ccccc34)C(=O)O)s2)cc1` (stereo not drawn) showed an inhibition of 22%.
Work on `CCOC(=O)CC1C(=O)NCCN1C(=O)c1cc2c(=O)n3cccc(C)c3nc2s1` (stereo not drawn) yielded an inhibition of 11.1%.
`COCC(=O)N1CCN(c2cccc(C(F)(F)F)c2)CC1` was tested, and the inhibition was -4.62%.
`COc1cc2c(cc1OC)C(c1cccs1)NCC2` (stereo not drawn) showed an inhibition of 0.84%.
`C=CCNC(=S)Nc1ccc(C(N)=O)cc1` showed an inhibition of 4.91%.
Work on `N#CCCN1CCN(C(=S)c2ccc(-c3ccc(Cl)c(Cl)c3)o2)CC1` yielded an inhibition of 7.98%.
For `Cc1ccc(C(=O)N2CCN(c3ccc(NC(=O)c4cccnc4)cc3)CC2)cc1`, the inhibition was 25.7% (active).
`COc1ccc(NC(=O)C2CCN(S(C)(=O)=O)CC2)cc1Cl` was tested, and the inhibition was 4.6%.
`Cc1ccc(CSCC(=O)N/N=C/c2sccc2C)cc1` showed an inhibition of -0.66%.
With `CS(=O)(=O)NN1C(=O)c2ccccc2NC12CCCC2` the inhibition was 6.27%.
With `Cc1cccc(C(=O)NNC(=O)c2ccc(Cl)cc2)c1O` the inhibition was 27.7% (active).
Molecule `CNc1oc(/C=C/c2ccccc2)nc1C#N` has an inhibition of 3.76%.
`N#Cc1c(NC(=O)C2CCCO2)sc2c1CCCCCC2` (stereo not drawn) gave an inhibition of 3.88%.
For `O=C(Nc1ccc2oc(-c3ccccc3)nc2c1)c1ccccc1F`, the inhibition was 4.36%.
With `O=C(CCN1CCN(C(=O)c2ccco2)CC1)Nc1ccc(F)cc1` the inhibition was 1.29%.
For `COc1ccc(OC)c(/C=C2\SC(=S)N(N3CCOCC3)C2=O)c1`, the inhibition was 6.71%.
With `N#CCSc1nnc(Cc2cccs2)n1C1CCCCC1` the inhibition was 1.61%.
With `COc1cccc(N2C(=O)CC(N3CCN(CCN=CC4=C(O)CC(C)(C)CC4=O)CC3)C2=O)c1` (stereo not drawn) the inhibition was 5.88%.
`CCC(C)(C)NC(=O)CN(Cc1ccccc1Cl)C(=O)CCC(=O)Nc1cc(C)ccn1` showed an inhibition of 1.69%.
Work on `CCc1nnc(N/N=C/c2c(Cl)cccc2Cl)n1N` yielded an inhibition of 1.62%.
`NC(=O)CC(NC(=O)Cc1ccc(Br)cc1)c1ccc(N2CCN(c3ccccc3)CC2)c([N+](=O)[O-])c1` (stereo not drawn) was tested, and the inhibition was 7.14%.
`CC(=O)c1ccc(-c2ccc(/C=C(/Sc3n[nH]c(C)n3)C(=O)O)o2)cc1` showed an inhibition of 5.19%.
For `Cc1ccc(NS(=O)(=O)Cc2ccccc2)nc1`, the inhibition was 5.38%.
Molecule `COc1ccc(OC)c(NC(=S)NCc2cccnc2)c1` has an inhibition of 4.71%.
With `CCN(CC)NC(=S)Nc1ccccc1` the inhibition was -2.71%.
For `N=C1/C(=C\c2ccc(-c3cccc(Cl)c3)o2)C(=O)N=C2SC=C(c3ccccc3)N12`, the inhibition was 15.9%.
For `CCOc1ccccc1NC(=O)CCNC(=O)c1ccc(Cl)cc1`, the inhibition was -0.92%.
In the case of `C/C(=N/NC(=O)CCc1c(C)n[nH]c1C)c1cccc([N+](=O)[O-])c1`, the inhibition is reported as 0.36%.
In the case of `Cc1ccc(OCC(=O)Nc2ccccc2-c2ccccc2NC(=O)COc2ccc(C)cc2)cc1`, the inhibition is reported as 3.53%.
Work on `COc1cc(OC)c(NC(C)C(=O)N2CCCC2)cc1Cl` (stereo not drawn) yielded an inhibition of 11.4%.
Work on `CCOC(=O)N1CCN(C(=O)CCl)CC1` yielded an inhibition of 2.94%.
`Cc1cccc(NC(=O)NCc2ccc3c(c2)OCO3)c1C` showed an inhibition of -4.45%.
For `CCCn1c2c(c(O)c(C(=O)Nc3ncccc3O)c1=O)CCCC2`, the inhibition was 25.1% (active).
`CCCNC(=O)NCCc1c(C)[nH]c2ccccc12` was tested, and the inhibition was 23.5% (active).
Work on `Cc1cnc(NC(=O)c2sc3ccccc3c2Cl)s1` yielded an inhibition of 5.85%.
Molecule `Cc1ccc(C)c2c1cc(C)c1nnc(SCC(=O)N3CCCc4ccccc43)n12` has an inhibition of 3.01%.
In the case of `O=S(=O)(c1ccccc1)N1CCCC1c1cccs1` (stereo not drawn), the inhibition is reported as 0.58%.
With `Cc1sc2ncn(CC(=O)N3CCOCC3)c(=O)c2c1-c1ccccc1` the inhibition was 22.3%.
With `CC(=O)N=c1sc2cc(C)ccc2n1C` the inhibition was 3.39%.
In the case of `CCOC(=O)N1CCN(C(=O)CCCOc2ccccc2)CC1`, the inhibition is reported as 3.31%.
